This is an account of results in PubChem BioAssay (NCI).

Experiment [1] in a line: NCI Yeast Anticancer Drug Screen. Data for the rad50 strain (AID 155).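 Also: 0% = growth of vehicle-only cultures of the same strain.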 The conditions noted are these: S. cerevisiae rad50 strain growth inhibition, hits give high values. A digest of the protocol:
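Inhibition values express reduced yeast growth in compound-treated cultures relative to vehicle-treated controls.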

The nature of experiment [2]: NCI Yeast Anticancer Drug Screen. Data for the mec2-1 strain (AID 157). The note with it: S. cerevisiae mec2-1 strain, hits give high values. A digest of the protocol:
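Cells of the genetically defined mec2-1 yeast strain are incubated with test compound. Inhibition of growth is calculated against vehicle-treated controls.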

The nature of experiment [3]: NCI Yeast Anticancer Drug Screen. Data for the sgs1 mgt1 strain (AID 161).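 Also: 0% = growth of cultures given vehicle only.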 The conditions noted are these: S. cerevisiae sgs1 mgt1 strain, hits give high values. A digest of the protocol: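 Test agents were incubated with a DNA-repair-mutant yeast strain. Growth was then read and compared against vehicle-treated controls.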
The nature of experiment [4]: NCI Yeast Anticancer Drug Screen. Data for the cln2 rad14 strain (AID 165).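 Also: 0% = growth equal to vehicle treated cultures.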 The conditions noted are these: S. cerevisiae cln2 rad14 strain, hits give high values. The essentials: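 The screen exposed genetically defined yeast (cln2 rad14) to test compounds and scored growth inhibition relative to vehicle-treated controls.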
The nature of experiment [5]: NCI Yeast Anticancer Drug Screen. Data for the bub3 strain (AID 167). The note with it: S. cerevisiae bub3 mutant strain, hits give high values. A digest of the protocol: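 Steps: expose the mutant yeast strain to compound; grow alongside vehicle-treated cultures; measure growth; express inhibition against the vehicle cultures.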
Experiment [6] in a line: NCI Yeast Anticancer Drug Screen. Data for the mlh1 rad18 strain (AID 175). The conditions noted are these: S. cerevisiae mlh1 rad18 strain growth inhibition, hits give high values. A digest of the protocol: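 Compound-treated yeast growth, normalised to vehicle controls. Strain bears defined DNA repair mutations.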
Setting [7] is: at 5.0 µM (retest, dose inferred, filed as 0.5).
Where [8] appears, read: at 50.0 µM (retest, dose inferred, filed as 5.0).

About 79,000 compounds went through this panel and 15% of them were active in at least one assay; those are over-represented in the sample as a whole. Unmarked numbers belong to inactive results. Active and inactive are the calls of the source. Rule as the data show it: active = growth inhibition above about 70%; inactive = the rest.

Consider `CCn1c(=O)cc2n(C)c3ccccc3n2c1=O`, for which the growth inhibition in experiment [1] (setting [7]) was -30%; in experiment [1] (setting [8]), -23%; in experiment [1] (at 50.0 µM) it was 17.3%; in experiment [2] (setting [7]) it was 0%; in experiment [2] (setting [8]) it was -7%; in experiment [2] (at 50.0 µM), 17.4%. Also, the growth inhibition in experiment [3] (setting [7]) was -15%; in experiment [3] (setting [8]) it was -28%; in experiment [3] (at 50.0 µM), -5.15%; in experiment [4] (setting [7]), -39%; in experiment [4] (setting [8]) it was -24%; in experiment [4] (at 50.0 µM), 62.7%. Further, the growth inhibition was -23% in experiment [5] (setting [7]); -15% in experiment [5] (setting [8]); 0.6% in experiment [5] (at 50.0 µM); -36% in experiment [6] (setting [7]); -14% in experiment [6] (setting [8]); 23.4% in experiment [6] (at 50.0 µM).

For the compound `CCN(CC)CCNC(=O)c1ccc2c(c1O)C(=O)c1ccccc1C2=O`, the growth inhibition was 6% in experiment [1] (setting [7]); 54% in experiment [1] (setting [8]); 57.3% in experiment [1] (at 50.0 µM); 27% in experiment [2] (setting [7]); 24% in experiment [2] (setting [8]); 36% in experiment [2] (at 50.0 µM). The growth inhibition in experiment [3] (setting [7]) is 1%; in experiment [3] (setting [8]) it was 40%; in experiment [3] (at 50.0 µM) it was 60.5%; in experiment [4] (setting [7]) it was -10%; in experiment [4] (setting [8]), 23%; in experiment [4] (at 50.0 µM), 3.55%. Besides, the growth inhibition in experiment [5] (setting [7]) was -3%; in experiment [5] (setting [8]) it was 43%; in experiment [5] (at 50.0 µM), 33%; in experiment [6] (setting [7]), 9%; in experiment [6] (setting [8]) it was 44%; in experiment [6] (at 50.0 µM) it was 70% (active).

For `CCOC(=O)C(CC(=O)O)=C(c1ccccc1)c1ccccc1`, the growth inhibition was -10% in experiment [1] (setting [7]); -7% in experiment [1] (setting [8]); 17.5% in experiment [1] (at 50.0 µM); -5% in experiment [2] (setting [7]); -8% in experiment [2] (setting [8]); 18.5% in experiment [2] (at 50.0 µM). The growth inhibition in experiment [3] (setting [7]) was 3%; in experiment [3] (setting [8]) it was 14%; in experiment [3] (at 50.0 µM), 7.9%; in experiment [4] (setting [7]) it was -31%; in experiment [4] (setting [8]) it was 4%; in experiment [4] (at 50.0 µM) it was 79.7% (active). Further, the growth inhibition in experiment [5] (setting [7]) was 11%; in experiment [5] (setting [8]), 0%; in experiment [5] (at 50.0 µM), 25.1%; in experiment [6] (setting [7]), -10%; in experiment [6] (setting [8]) it was 7%; in experiment [6] (at 50.0 µM), -7.95%.

For the compound `N=C(N)c1ccc(/C=C/c2ccc(C(=N)N)cc2)cc1`, the growth inhibition in experiment [1] (setting [7]) was 69%; in experiment [1] (setting [8]), 80% (active); in experiment [1] (at 50.0 µM) it was 85.8% (active); in experiment [2] (setting [7]) it was 59%; in experiment [2] (setting [8]) it was 91% (active); in experiment [2] (at 50.0 µM), 81% (active). The growth inhibition is 57% in experiment [3] (setting [7]); 87% (active) in experiment [3] (setting [8]); 74% (active) in experiment [3] (at 50.0 µM); 75% (active) in experiment [4] (setting [7]); 84% (active) in experiment [4] (setting [8]); 67.6% in experiment [4] (at 50.0 µM). Also, the growth inhibition in experiment [5] (setting [7]) was 82% (active); in experiment [5] (setting [8]), 94% (active); in experiment [5] (at 50.0 µM), 87.5% (active); in experiment [6] (setting [7]), 90% (active); in experiment [6] (setting [8]), 95% (active); in experiment [6] (at 50.0 µM), 90.2% (active).

For the compound `CCOC(=O)Cn1c(=O)c2nc(SC)sc2n(-c2ccc(C)cc2)c1=S`, the growth inhibition in experiment [1] (setting [7]) was -3%; in experiment [1] (setting [8]) it was -1%; in experiment [1] (at 50.0 µM), -4.9%; in experiment [2] (setting [7]), -1%; in experiment [2] (setting [8]), -10%; in experiment [2] (at 50.0 µM), -6.25%. Also, the growth inhibition in experiment [3] (setting [7]) was 0%; in experiment [3] (setting [8]), 6%; in experiment [3] (at 50.0 µM), 27.1%; in experiment [4] (setting [7]), 14%; in experiment [4] (setting [8]) it was 17%; in experiment [4] (at 50.0 µM), 34%. Moreover, the growth inhibition is 1% in experiment [5] (setting [7]); 9% in experiment [5] (setting [8]); -10.4% in experiment [5] (at 50.0 µM); 2% in experiment [6] (setting [7]); 12% in experiment [6] (setting [8]); -19% in experiment [6] (at 50.0 µM).

As to `O=P1(N2CCCCC2)N(Cc2ccc(Cl)cc2)CCCN1Cc1ccc(Cl)cc1`, the growth inhibition in experiment [1] (setting [7]) was 59%; in experiment [1] (setting [8]) it was 96% (active); in experiment [1] (at 50.0 µM), 82% (active); in experiment [2] (setting [7]) it was 65%; in experiment [2] (setting [8]), 97% (active); in experiment [2] (at 50.0 µM) it was 51.5%. For the same compound, the growth inhibition is 11% in experiment [3] (setting [7]); 97% (active) in experiment [3] (setting [8]); 29.1% in experiment [3] (at 50.0 µM); 31% in experiment [4] (setting [7]); 96% (active) in experiment [4] (setting [8]); 63.2% in experiment [4] (at 50.0 µM). The growth inhibition in experiment [5] (setting [7]) was 49%; in experiment [5] (setting [8]), 96% (active); in experiment [5] (at 50.0 µM) it was 6.75%; in experiment [6] (setting [7]), 69%; in experiment [6] (setting [8]), 90% (active); in experiment [6] (at 50.0 µM), 76.8% (active).

On to `COC(C)(C)[C@@H]1CCCN1C1=C(C)C(=O)OC1`, for which the growth inhibition in experiment [1] (setting [7]) is 97% (active); in experiment [1] (setting [8]), 99% (active); in experiment [1] (at 50.0 µM) it was 46.6%; in experiment [2] (setting [7]) it was 85% (active); in experiment [2] (setting [8]), 99% (active); in experiment [2] (at 50.0 µM) it was 69.3%. Also, the growth inhibition in experiment [3] (setting [7]) is 61%; in experiment [3] (setting [8]), 99% (active); in experiment [3] (at 50.0 µM), 78.5% (active); in experiment [4] (setting [7]), 43%; in experiment [4] (setting [8]), 99% (active); in experiment [4] (at 50.0 µM), 24.6%. Besides, the growth inhibition in experiment [5] (setting [7]) was 89% (active); in experiment [5] (setting [8]), 99% (active); in experiment [5] (at 50.0 µM), 46.6%; in experiment [6] (setting [7]), 90% (active); in experiment [6] (setting [8]) it was 99% (active); in experiment [6] (at 50.0 µM) it was 75.8% (active).

On to `Cc1ccc(N=Nc2c(-c3ccccc3)nn(C(=S)S)c2-c2ccccc2)cc1`, for which the growth inhibition is 8% in experiment [1] (setting [7]); 48% in experiment [1] (setting [8]); 49.7% in experiment [1] (at 50.0 µM); 9% in experiment [2] (setting [7]); 37% in experiment [2] (setting [8]); 38.5% in experiment [2] (at 50.0 µM). In addition, the growth inhibition was 12% in experiment [3] (setting [7]); 72% (active) in experiment [3] (setting [8]); 55.8% in experiment [3] (at 50.0 µM); 5% in experiment [4] (setting [7]); 39% in experiment [4] (setting [8]); 16.2% in experiment [4] (at 50.0 µM). Besides, the growth inhibition in experiment [5] (setting [7]) was 36%; in experiment [5] (setting [8]) it was 84% (active); in experiment [5] (at 50.0 µM), 85.2% (active); in experiment [6] (setting [7]) it was 7%; in experiment [6] (setting [8]), 34%; in experiment [6] (at 50.0 µM), 61.8%.

Turning to `O=[N+]([O-])C1CCCC(C2=CSC3CCCCC3N2)C1` (stereo not given), the growth inhibition in experiment [1] (setting [7]) is 5%; in experiment [1] (setting [8]), -7%; in experiment [1] (at 50.0 µM), 48.2%; in experiment [2] (setting [7]), -21%; in experiment [2] (setting [8]), 10%; in experiment [2] (at 50.0 µM), 80.8% (active). For the same compound, the growth inhibition in experiment [3] (setting [7]) is -26%; in experiment [3] (setting [8]) it was -2%; in experiment [3] (at 50.0 µM), 63.4%; in experiment [4] (setting [7]) it was -4%; in experiment [4] (setting [8]), 16%; in experiment [4] (at 50.0 µM), 11.1%. In addition, the growth inhibition in experiment [5] (setting [7]) was 1%; in experiment [5] (setting [8]) it was 29%; in experiment [5] (at 50.0 µM), 86% (active); in experiment [6] (setting [7]), -24%; in experiment [6] (setting [8]), 36%; in experiment [6] (at 50.0 µM), 37.9%.

Consider `O=C1C(Cl)=C(c2ccc([N+](=O)[O-])cc2)C(=O)c2c(O)cccc21`, for which the growth inhibition is 79% (active) in experiment [1] (setting [7]); 95% (active) in experiment [1] (setting [8]); 90% (active) in experiment [1] (at 50.0 µM); 100% (active) in experiment [2] (setting [7]); 99% (active) in experiment [2] (setting [8]); 93.3% (active) in experiment [2] (at 50.0 µM). For the same compound, the growth inhibition is 28% in experiment [3] (setting [7]); 95% (active) in experiment [3] (setting [8]); 91.7% (active) in experiment [3] (at 50.0 µM); 82% (active) in experiment [4] (setting [7]); 97% (active) in experiment [4] (setting [8]); 90% (active) in experiment [4] (at 50.0 µM). For the same compound, the growth inhibition in experiment [5] (setting [7]) was 99% (active); in experiment [5] (setting [8]), 94% (active); in experiment [5] (at 50.0 µM) it was 90.8% (active); in experiment [6] (setting [7]), 99% (active); in experiment [6] (setting [8]) it was 97% (active); in experiment [6] (at 50.0 µM) it was 88.3% (active).
